# In the library only some 7.9% were active in any assay of this set; here they are far more common.
# HCMV inh – qHTS Assay for inhibitors of the human cytomegalovirus (HCMV) | HFF cells, HCMV-luciferase reporter, 72 h; active compounds read low | activity change, negative = inhibition, % at 57.5 µM | 4.5% of 410,000 active | AID 1259415, 2018; in the data active = activity change below about -60%; inconclusive = no clear call, values can overlap the other calls; inactive = above about -39%
#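 Two-dose cell screen: HFF monolayers treated with compounds and infected with luciferase-expressing HCMV at 1 PFU/cell, 72 h at 37C, then lysed for luciferase measurement.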
# HCV inh – qHTS Assay for Inhibitors of Hepatitis C Virus (HCV); Huh7.5.1 HCVcc-Cre infection, luciferase reporter, 44 h; Potency, µM (highest dose often 41.8 µM), inactives show at the highest dose activity change, negative = inhibition, most hits filed as inhibitors; 3.4% of 340,000 active; AID 651820, 2012; active = well fitted inhibition curve with a large enough effect; inconclusive = small, poorly fitted or top-dose-only effect, or another doubt; inactive = no such curve, though single readings can be large or run the other way; note: potency is the fitted concentration of half-maximal effect
#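 HCVcc-Cre virus at an moi near 0.5 was added right after compound to cells cultured 4 h from seeding (1,000 cells/well). Luciferase activity was determined 44 h later, 15 min after substrate addition at RT.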
# MARV entry inh – qHTS for inhibitors of binding or entry into cells for Marburg Virus; AID 540276, 2011; 1.8% of 300,000 active; Marburg virus pseudotyped entry inhibition, cell reporter; Potency, µM (series often up to 37.8 µM), for the others: at the top dose activity change, negative = inhibition, most hits filed as inhibitors; calls by dose curve; tested in HEK293 cells; note: potency is the fitted concentration of half-maximal effect
# FMDV inh – High Throughput Screening for Foot and Mouth Disease Virus Antivirals | FMDV antiviral cell-based qHTS | Potency, µM (series often up to 57.9 µM), for the others: at the top dose activity change, negative = inhibition, hits mostly inhibitors | 1.2% of 410,000 active; calls by dose curve; tested in HEK293T cells; note: read-out not given here; potency is the fitted concentration of half-maximal effect; nearly all actives have a fitted effect of over 45% in size
# LASV entry inh – qHTS for Inhibitors of binding or entry into cells for Lassa Virus; Lassa virus pseudotype entry inhibition, cell reporter; 1.2% of 300,000 active; Potency, µM (series often up to 37.9 µM), for inactives: at the highest dose activity change, negative = inhibition, usual class: inhibitors; calls by dose curve; tested in HEK293 cells; note: potency is the fitted concentration of half-maximal effect; nearly all actives have a fitted effect of over 50% in size
# * hit, by the source's call; ? = inconclusive; nt = no result shown; + = active, no number; ! = not active in a repeat; [ ] = another dose, or the depositor's remark. % is set by controls: 0 for no effect and ±100 for the full control effect.
SMILES,HCMV inh,HCV inh,MARV entry inh,FMDV inh,LASV entry inh
CCC1=Nc2cc(C(=O)NCc3ccco3)ccc2Sc2ccccc21,-2.5,?,-13.3%,6.8%,?
O=C(c1c[nH]c2ccccc12)C(O)C(c1ccccc1)N1CCOCC1 (centres undefined),31.4,8.8%,-3.1%,23.2%,-14.4%
O=C(O)c1cccc(N2C(=O)/C(=C/c3ccc([N+](=O)[O-])cc3)C=C2c2ccccc2)c1,7.4,5.4%,nt,12.6µM*,nt
CC(=O)Nc1ccc(S(=O)(=O)N2CCC(Oc3ccc(-n4cnnn4)cc3)CC2)cc1,-88.7*!,-5.8%,?,?,?
c1ccc(CNc2ncnc3sc4c(c23)CCCC4)nc1,?,?,-16.9%,?,6.9%
N/C(CCCN1CCCCC1)=N\O,nt,nt,4.1%,nt,nt
CN(C)c1ccc(-c2nc(NCc3cccnc3)c3ccccc3n2)cc1,nt,nt,nt,35.5%,nt
Cc1ccc(S(=O)(=O)N2[C@@H](Cc3ccccc3)CO[C@H]2CC(=O)c2ccccc2)cc1,-69.4*,nt,nt,-0.7%,nt
COc1ccc(OC)c(-c2cc(-c3cccnc3)nc(N)c2C#N)c1,110.2,?,1.41µM*,?,?
COc1ccc2[nH]c3c(c2c1)CCN1C(=O)C(CC(=O)NCCc2ccccn2)C[C@H](C(=O)N(C(C)C)C(C)C)[C@@]31C (some centres undefined),-16.6,12.3%,0.9%,-12.0%,nt
c1ccc(-c2ccc([C@H](c3ccccc3)n3ccnc3)cc2)cc1,nt,nt,-55.7%,nt,nt
COc1ccc(CN2C(=O)C(n3c(C)ccc3C)c3cc(OC)ccc32)cc1 (centres undefined),-14.8,nt,nt,nt,nt
CC(C)(C)c1cc(NC(=O)CCSc2nnc3ccccn23)cc(C(C)(C)C)c1,-30.0,3.98µM*,?,-16.9%,-25.7%
Cc1ccc(Cl)cc1N1CCN(C(=O)c2cc3c(=O)[nH]c4ccccc4c3n2C)CC1,-94.9*,8.91µM*!,5.62µM*!,7.94µM*,?
COc1ccc2c(c1)CCc1cc(C(=O)N3CCN(c4ccc(N5CCOCC5)nn4)CC3)sc1-2,nt,10µM*,nt,?,nt
CN(C)CCNC(=O)c1ccc2c(c1)NC(=O)c1ccccc1S2,-11.4,8.91µM*,nt,-12.4%,nt
Oc1cc(NCCc2cccnc2)cc2cccnc12,-73.9*,nt,nt,?,nt
OC(CNCc1ccc(Cl)cc1)(c1ccccc1)c1ccc(F)cc1 (centres undefined),4.8,-23.8%,?,-1.7%,-17.9%
COc1cccc(CN(C)CC(=O)Nc2cc(S(=O)(=O)N3CCCC3)ccc2Cl)c1OC,-33.4,2.82µM*,?,?,?
CCc1cccc(C)c1NC(=O)CN1CCCN(Cc2ccccc2Cl)S1(=O)=O,+,nt,nt,-18.7%,-8.1%[46.1 µM]
Cc1cc(C)c(/C=C/c2onc(C)c2S(=O)(=O)N2CCC(C(=O)NCCc3ccccc3)CC2)c(C)c1,92.7,nt,nt,-28.4%,11.0%[46.1 µM]
CCOc1ccc(-n2c(C)nc3cc(C(=O)NCC4CCCO4)ccc32)cc1 (centres undefined),-35.4,4.4%,?,1.7%,5.01µM*
COC(=O)c1cc(Br)c(=O)n(CCN2CCCC2)c1,-89.9*,0.6%,23.4%[46.1 µM],5.8%,0.5%
COC(COC(N)=O)C1=C(N2CC2)C(=O)C(C)=C(N2CC2)C1=O (centres undefined),-5.4,0.562µM*,?,-1.1%,1.26µM*
COC(=O)/C=C/[C@@H](CC1CCCC1)NC(=O)C(F)(F)F,-11.7,nt,nt,nt,nt
SMILES,HCMV inh,HCV inh,MARV entry inh,FMDV inh,LASV entry inh
C=CC(C)(C)c1c(O)c(CC=C(C)C)c(O)c2c(=O)c3ccc(O)c(O)c3oc12,nt,11.2µM*,nt,?,nt
C=CC[C@@H](CC(=O)N(CCO)Cc1ccccc1)C(=O)N[C@H](COC(=O)[C@@H](CC=C)CC(=O)OC(C)(C)C)Cc1c[nH]c2ccccc12,31.8,11.2µM*,nt,?,nt
CCn1c(=N)n(CC(=O)c2ccc(Cl)c(Cl)c2)c2ccccc21,98.1,?,?,23.9%,?
O=C(NCc1cccnc1)c1cccc(S(=O)(=O)NCc2ccccc2)c1,8.4,25.9%,27.8%,-0.8%,-12.1%
CC(O)CNc1nc2sc3c(c2c(=O)n1CCc1ccccc1)CCCCC3 (centres undefined),-27.7,-3.8%,?,13.2%,25.9µM*
O=C(COC(=O)c1ccccc1C(=O)N1CCN(c2ccccc2)CC1)Nc1ccc(F)cc1,-23.7,?,?,-28.1%,-41.4%
CCC(=O)N1[C@@H]2c3ccc(C4=CCCCC4)c(=O)n3C[C@H]1[C@H](CO)[C@H]2C(=O)N[C@@H](C)c1ccccc1,-8.6,nt,nt,nt,nt
CCCCCN1C(C(=O)c2ccccc2)=C(NC(C)=O)c2ccccc2S1(=O)=O,-70.0*,nt,?,16.4%,?
COc1ccc2nc(Sc3c([N+](=O)[O-])nc(C)n3Cc3ccccc3)[nH]c2c1,28.3,?,?,15.8µM*,16.4µM*
COCCCNC(=O)Cn1c(=O)n(-c2cccc(C)c2)c(=O)c2c3c(sc21)CN(C(C)=O)CC3,3.2,nt,6.7%[46.1 µM],11.2%,nt
Cc1ccc(C(=O)OCC(=O)N(C)c2c(N)n(Cc3ccccc3)c(=O)[nH]c2=O)s1,46.5,2.9%,-7.6%[46.1 µM],-0.5%,4.0%
O=C(NCc1ccccc1)c1cccc(COc2ccc3c(c2)CCC3)c1,148.4,-8.7%,?,-10.1%,?
O=C(C1CCCN(S(=O)(=O)c2cccc3nsnc23)C1)N1CCCCCC1 (centres undefined),5.4,1.4%,nt,-12.0%,nt
Cc1ccc(CN2CCc3nnc(C(NS(C)(=O)=O)C(C)C)n3CC2)cc1C (centres undefined),nt,nt,nt,-17.9%,nt
CCCCCCCn1c(=N)n(CC(O)c2ccco2)c2ccccc21 (centres undefined),-72.7*,8.91µM*,2.82µM*,-16.3%,?
Cc1cc(OCc2cc(C(=O)N3CCCCCC3)no2)cc(C)c1Cl,181.0,nt,?,24.6%,-15.1%
CCCCC(=O)OC1=C(C(=O)c2ccccc2)N(CCC)S(=O)(=O)c2ccccc21,-86.1*,nt,?,-12.5%,-4.4%[46.1 µM]
COc1cc(NCc2ccccc2)c2ncn(C(C)C)c2c1,21.5,10µM*,nt,-14.1%,nt
S=C(NCc1ccc(Cl)cc1)Nc1ccccc1,-66.5*,-28.8%,3.5%[46.1 µM],12.9%,11.5%
O=C(CCCN1C(=O)/C(=C/c2ccc(F)cc2)SC1=S)NCCCn1ccnc1,-67.3*,-3.0%,-1.4%[46.1 µM],15.5%,-15.6%[46.1 µM]
CN(C)CCNC(=O)c1cccc2nc3c(ccc4ccccc43)nc12,-96.4*,7.94µM*,?,-23.5%,?
Cc1ccc(F)c(S(=O)(=O)NC(=O)C2(C)CCN2C(=O)c2ccc(C(F)(F)F)nc2C)c1 (centres undefined),-86.9*,nt,nt,-12.3%,nt
CC(C)(C)NC(=S)NNC(=O)[C@H]1C[C@@H]1c1ccccc1,3.6,22.5%,18.2%[46.1 µM],65.6%,0.891µM*
CCN1CCC(N(Cc2ccc3c(c2)OCO3)C(=O)Nc2ccccc2OC)CC1,-4.6,nt,nt,-19.2%,-6.3%[46.1 µM]
CC(=O)[O][Hg][c]1ccccc1,nt,nt,nt,4.47µM*,nt
COC(=O)C1(C(=O)OC)CC(CO)C(=O)[C@H]1c1ccccc1 (some centres undefined),nt,nt,-8.4%[14.2 µM],nt,nt
